Most compounds without a hit are left out; they make up all but 9.1% or so of the library.
D1 allo mod = D1 CRE-luciferase signal change, two-sided – cell-based, HEK293 D1, dopamine EC30, D1 allosteric modulator project, primary screen. D(1A) dopamine receptor (Homo sapiens), P21728. dopamine EC30 potentiation; actives deviate in either direction. B-score at 10 µM. actives 5.9% (n = 58,000);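 active means luminescence count or its row- and column-corrected plate score outside the 99.7% band of the plate's sample wells, on either side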
Target sequence (P21728 whole entry, looked up): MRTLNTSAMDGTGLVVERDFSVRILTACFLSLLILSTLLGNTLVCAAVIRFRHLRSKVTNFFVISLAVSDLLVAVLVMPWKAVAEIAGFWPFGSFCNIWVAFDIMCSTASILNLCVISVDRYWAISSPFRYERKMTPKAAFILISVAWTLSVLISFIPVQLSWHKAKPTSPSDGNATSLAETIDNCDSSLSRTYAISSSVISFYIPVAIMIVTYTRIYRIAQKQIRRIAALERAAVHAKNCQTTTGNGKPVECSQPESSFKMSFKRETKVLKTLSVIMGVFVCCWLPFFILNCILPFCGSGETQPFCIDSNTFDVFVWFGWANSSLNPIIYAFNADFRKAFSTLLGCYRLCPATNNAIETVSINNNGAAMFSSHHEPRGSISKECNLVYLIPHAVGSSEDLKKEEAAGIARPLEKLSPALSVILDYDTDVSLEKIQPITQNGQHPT
M1 antag = antagonists of rat M1 muscarinic receptor; actives 3.4% (n = 64,000); AID 628, 2007; Muscarinic acetylcholine receptor M1 (Rattus norvegicus), P08482; B-score at 10 µM; CHO-M1 cells, Fluo-4 calcium, ACh EC80 antagonist mode; active compounds read low;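 active means calcium fluorescence response, raw or row-and-column corrected B-score, differing from the plate sample mean either way at a set confidence level, mostly lower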
mHtt clearance = clearance of mutant huntingtin inclusions, primary screen, imaging, HeLa Exon1htt(103Q)mCFP, confocal imaging. actives 0.42% (n = 47,000). aggregate imaging; zero = plate's median compound well. inhibition, % at 1.5 µM;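 active means inhibition of aggregate fluorescence above about 70%, also judged a hit by eye on the cell image, limit read from the data, passing the limit was not always enough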;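 further: cells exposed to compound for three days before fixation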
M1 agonist = M1 muscarinic receptor agonists, primary screen, CHO-M1 cells, Fluo-4 calcium, agonist mode. Muscarinic acetylcholine receptor M1. Fluo-4 calcium fluorescence; active compounds read high. B-score at 10 µM. actives 3% (n = 64,000). AID 626, 2007;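 active means fluorescence rise, raw or as B-score row- and column-corrected plate score, outside the 99.7% band of its plate's samples, either direction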
Of the large screens only hits and unclear results are named; the others gave an inactive call.

CCOc1ccccc1NC(=O)C1CCN(c2ccc(S(=O)(=O)N3CCCC3)cc2)CC1	mHtt clearance 72
Cc1ccc(NC(=O)N(C2=NCC(C)S2)c2ccccc2)cc1 (configuration not stated)	none
Cn1c(=O)oc2cc(S(=O)(=O)N3CCCC(C(=O)N4CC=C(c5ccccc5)CC4)C3)ccc21 (configuration not stated)	M1 agonist 3.4 (no result: mHtt clearance)
CCc1ccc(C(=O)Nc2nnn(CC)n2)cc1	D1 allo mod -4.5
CCOc1ccc(Br)cc1C1NC(=O)c2c(sc3c2CCN(C)C3)N1 (configuration not stated)	D1 allo mod -4.6 (no result: mHtt clearance)
Cn1c(=O)c2c(nc(Br)n2Cc2c(F)cccc2Cl)n(C)c1=O	none (no result: mHtt clearance)
Cc1cc(N)n2nc(-c3ccccc3)cc2n1	D1 allo mod -3.43 (no result: mHtt clearance)
CCOc1cccc(NC(=O)C2CC(=O)N(C)C(=Nc3cccc(F)c3)S2)c1 (configuration not stated)	none (no result: D1 allo mod, M1 antag, M1 agonist)
O=c1c2ccccc2nc(-c2ccccc2)n1CCN1CCOCC1	none (no result: D1 allo mod, mHtt clearance)
CCCc1ccc(-c2ccc(F)c(N)c2)nc1	D1 allo mod -7.4 (no result: mHtt clearance)
CC(C)CCn1cnc2c1c(=O)n(C)c(=O)n2C	mHtt clearance 73.0
CCOc1c(OC)cccc1C1CC(=O)Nc2cc3c(cc21)OCCO3 (configuration not stated)	none (no result: mHtt clearance)
CCOC(=O)N1CCC(Nc2ncnc3c2cnn3-c2ccc(C)cc2C)CC1	D1 allo mod -3.66
Cc1nn(Cc2ccccc2)c(C)c1NC(=O)CSc1nnc(-c2cc(Cl)ccc2O)n1C	none
O=C(O)C1C2C=CC(C2)C1C(=O)NCc1cccnc1 (configuration not stated)	none (no result: D1 allo mod, M1 antag, M1 agonist)
CC(C)Cn1c(CN2C(=O)c3ccccc3C2=O)nc2ccccc2c1=O	none (no result: mHtt clearance)
CCOc1ccc(C2c3c(oc4ccccc4c3=O)C(=O)N2c2ccccn2)cc1OC (configuration not stated)	none (no result: mHtt clearance)
COc1cccc(N2CCN(c3ncnc4c3[nH]c3ccc(F)cc34)CC2C)c1 (configuration not stated)	D1 allo mod -5.2, M1 antag -6.1, M1 agonist 7.8 (no result: mHtt clearance)
O=C(Cn1cnc2c(cnn2-c2ccc(Cl)cc2)c1=O)NCC1CCCO1 (configuration not stated)	none (no result: D1 allo mod)
CCn1c(CNc2cccc(Cl)c2)nnc1SCC(=O)OC1CCCCC1	none (no result: mHtt clearance)
COc1ccc(C2(C(N)=O)CCCCC2)cc1OC	D1 allo mod 8.46
Cc1ccnc(NC(=O)CCC(=O)N(CC(=O)NC2CCCCC2)Cc2ccc3c(c2)OCO3)c1	none (no result: mHtt clearance)
O=C(CCCc1ccccc1)Nc1cccnc1	none (no result: D1 allo mod, M1 antag, M1 agonist)
COc1ccc(-c2noc(CCCC(=O)O)n2)cc1	D1 allo mod -5.55 (no result: mHtt clearance)
Cc1ccc(C)c(NC2=NC3(CCCCC3)N=C(N)N2)c1	D1 allo mod -5.99
Cc1oc2c(CN3CCCC3)c(O)ccc2c(=O)c1-c1ccccc1	M1 agonist 3.2
Cc1cc(NC(=O)C2C3C(=O)N(CC4CCCO4)C(C(=O)NCc4ccccc4)C34C=CC2(C)O4)no1 (configuration not stated)	none (no result: D1 allo mod, M1 antag, M1 agonist)
COc1ccc2nc(NC(=O)C3CCN(S(=O)(=O)c4cnc[nH]4)CC3)sc2c1	D1 allo mod -4.85 (no result: mHtt clearance)
Fc1ccc(C2=Nn3c(nnc3-c3n[nH]c4c3CCC4)SC2)cc1	D1 allo mod -3.03
CCn1c(-c2ccc(N(C)C)cc2)nc2ccccc21	D1 allo mod -4.94
COc1cccc(NC2=NC3(CCCCC3)N=C(N)N2)c1	D1 allo mod -2.73 (no result: mHtt clearance)
COc1ccc(S(=O)(=O)N(CC(=O)O)c2ccccc2)cc1	none
O=C(c1cc(-c2ccc(Cl)cc2Cl)on1)N1CCOCC1	D1 allo mod -4.56
C/C(Cl)=C/Cn1c(NCCN(C)C)nc2c1c(=O)n(C)c(=O)n2C	none (no result: mHtt clearance)
CCCn1c(=O)c(C(=O)Nc2nnc(C)s2)c(O)c2ccccc21	none (no result: mHtt clearance)
Cc1cc(C)nc(SCc2nnc(SCC(=O)Nc3ccccc3C)n2Cc2ccco2)n1	none
O=C(c1cc(-c2ccc3c(c2)OCO3)on1)N1CCOCC1	D1 allo mod -4.47
CC(=O)Nc1nc2n(n1)C(c1ccc(Cl)cc1)C=C(C)N2 (configuration not stated)	M1 antag 1.95
CC1(C)Cc2c(sc3ncn4nc(-c5ccco5)nc4c23)CO1	D1 allo mod 5.9 (no result: mHtt clearance)
Cc1nc2oc3c(NCc4ccccc4)ncnc3c2c2c1COC(C)(C)C2	D1 allo mod 8.47 (no result: mHtt clearance)
O=C(CSc1ccc(Cl)cc1Cl)N1CCC(c2nc3ccccc3s2)CC1	none (no result: D1 allo mod, M1 antag, M1 agonist)
CCOc1ccccc1N1CCN(Cc2cccc(OC)c2O)CC1	D1 allo mod -3.68
O=C(NCc1ccc(Cl)cc1)c1cc2ccccn2n1	none (no result: D1 allo mod, M1 antag, M1 agonist)
Cc1c(C(=O)Nc2ccncc2)sc2nc(-c3ccc(F)cc3)cn12	D1 allo mod -5.21 (no result: mHtt clearance)
O=C(NC1CCCC1)c1ccc(CS(=O)(=O)c2ccc(Br)cc2)o1	none
O=C(Nc1ccc(S(=O)(=O)N2CCCCCC2)cc1)c1ccco1	none
CCc1ccc(NC(=O)c2cc(C)on2)cc1	D1 allo mod -3.13
O=C(c1ccco1)N1CCN=C1SCc1cccnc1	none
Cc1nnc(N2CCN(c3ccccc3)CC2)c2nn(-c3ccccc3F)c(C)c12	none (no result: D1 allo mod, M1 antag, M1 agonist)
Cc1cc(C)cc(NC(=S)N2CCC(c3nc4ccccc4s3)CC2)c1	none (no result: D1 allo mod, M1 antag, M1 agonist)
COC(=O)c1c(NC(=O)Cc2cccs2)sc2c1CCCC2	D1 allo mod 2.7
CN(C)c1nc(SCCOC(=O)Nc2ccccc2)nc(N(C)C)n1	none
CC1CC(C)CN(Cc2nc3c(c(=O)n(C)c(=O)n3C)n2Cc2ccccc2Cl)C1 (configuration not stated)	none (no result: mHtt clearance)
CCC(C(=O)NC1CCCC1)N(Cc1ccc2c(c1)OCO2)C(=O)c1snc(C(N)=O)c1N (configuration not stated)	none
CCN(CC)CCNCc1ccc(-c2ccc(Cl)cc2)o1	none (no result: M1 antag, mHtt clearance, M1 agonist)
CN1CC=C2C(C#N)=C(N)C(C#N)(C#N)[C@H](c3cccs3)[C@H]2C1	none (no result: D1 allo mod, M1 antag, M1 agonist)
O=C(Oc1ccc(-c2nnco2)cc1)N1CCCCC1	none
O=C(c1ccco1)N1CCN(c2ncnc3scc(-c4cccs4)c23)CC1	M1 agonist 1.94
CCC(C)NS(=O)(=O)c1ccc(OCC(=O)N2CCC(C)CC2)cc1 (configuration not stated)	none (no result: D1 allo mod, M1 antag, M1 agonist)
CNC(=O)CSc1nnc(-c2cc(C)cc(C)c2)o1	D1 allo mod -3.2 (no result: mHtt clearance)
O=C(c1cc(-c2ccc(F)cc2)on1)N1CCCC1	D1 allo mod -3.6 (no result: mHtt clearance)
CN1CCN(c2ccc(NC(=O)COc3ccccc3Cl)cc2)CC1	D1 allo mod -4.13 (no result: M1 antag, M1 agonist)
N#CCSc1nc2c(cc1C#N)CCCC2	none (no result: mHtt clearance)
CCOc1ccc2[nH]c(=O)c(CN(Cc3cccnc3)C(=O)Nc3ccccc3OC)cc2c1	none
c1ccc(-c2nc3nonc3c3nc4ccccc4n23)cc1	none (no result: mHtt clearance)
COc1cccc(NC(=O)CC2(CC(=O)O)CCCC2)c1	none
O=C(CN1CCOCC1)N1CCN(C(=O)CN2CCOCC2)CC1	none
CCN1C(=O)/C(=C\N2CCCc3ccccc32)SC1=S	none (no result: mHtt clearance)
CCOc1cccc(C(=O)Nc2ccccc2N2CCN(C(=O)C(C)C)CC2)c1	none
O=C(c1ccc(Br)o1)N1CCN(C/C=C/c2ccccc2)CC1	D1 allo mod -3.68

Source: PubChem (several laboratories)
